A selection: hits, their analogues and other compounds. The true share with any hit is near 1.8%.
Mcl1-Noxa inh: disrupts binding of human Mcl-1 to Noxa peptide; 1.5% of 220,000 active; TR-FRET Mcl-1/Noxa peptide binding, 2 h; Q07820; inhibition, % at 21.7 µM;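 active = compounds that cut the protein-peptide binding signal by more than 50% relative to plate controls in a single-dose test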;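 also: His-tagged Mcl-1 with rhodamine Noxa BH3 peptide and terbium anti-His antibody; 0% = Mcl-1 plus Noxa peptide wells and 100% = peptide-only wells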
NOD2-RIPK2 inh: inhibitors of human NOD2-RIPK2 interaction; CHO BLA complementation NOD2-RIPK2, CCF4 ratio; inhibition, % at 4.98 µM; 0.38% of 360,000 active; AID 624267; in the data active = inhibition above about 21%;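 also: 0% = vehicle only and 100% = reference blocker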
TLR4 MyD88 comp: blocks binding of human TLR4 to MyD88; 0.18% of 200,000 active; HeLa CL3-4 TLR4/MyD88 BLA complementation, FRET ratio; inhibition, % at 8.4 µM; in the data active = inhibition above about 25%;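 also: 0% = vehicle and 100% = reference inhibitor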
TLR9-MyD88 inh: TLR9-MyD88 interaction inhibition. Q9NR96+Q99836. CHO BLA complementation TLR9-MyD88, CCF4 FRET ratio. inhibition, % at 4.98 µM. 0.21% of 340,000 active;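 active = inhibition above the mean over all tested compounds plus 3 SD, cut at about 21% in these data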;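 also: 0% = DMSO only wells and 100% = clavulanate BLA inhibitor control wells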
Target sequence (Q99836 whole entry, looked up): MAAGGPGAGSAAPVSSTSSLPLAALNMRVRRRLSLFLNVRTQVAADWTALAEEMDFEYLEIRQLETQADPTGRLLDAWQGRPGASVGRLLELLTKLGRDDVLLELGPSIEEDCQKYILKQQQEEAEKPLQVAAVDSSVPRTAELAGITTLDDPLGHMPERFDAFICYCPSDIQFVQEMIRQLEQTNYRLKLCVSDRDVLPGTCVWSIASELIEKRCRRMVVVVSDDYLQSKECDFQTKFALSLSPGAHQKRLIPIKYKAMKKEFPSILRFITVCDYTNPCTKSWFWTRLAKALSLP
Target sequence (Q9NR96 whole entry, looked up): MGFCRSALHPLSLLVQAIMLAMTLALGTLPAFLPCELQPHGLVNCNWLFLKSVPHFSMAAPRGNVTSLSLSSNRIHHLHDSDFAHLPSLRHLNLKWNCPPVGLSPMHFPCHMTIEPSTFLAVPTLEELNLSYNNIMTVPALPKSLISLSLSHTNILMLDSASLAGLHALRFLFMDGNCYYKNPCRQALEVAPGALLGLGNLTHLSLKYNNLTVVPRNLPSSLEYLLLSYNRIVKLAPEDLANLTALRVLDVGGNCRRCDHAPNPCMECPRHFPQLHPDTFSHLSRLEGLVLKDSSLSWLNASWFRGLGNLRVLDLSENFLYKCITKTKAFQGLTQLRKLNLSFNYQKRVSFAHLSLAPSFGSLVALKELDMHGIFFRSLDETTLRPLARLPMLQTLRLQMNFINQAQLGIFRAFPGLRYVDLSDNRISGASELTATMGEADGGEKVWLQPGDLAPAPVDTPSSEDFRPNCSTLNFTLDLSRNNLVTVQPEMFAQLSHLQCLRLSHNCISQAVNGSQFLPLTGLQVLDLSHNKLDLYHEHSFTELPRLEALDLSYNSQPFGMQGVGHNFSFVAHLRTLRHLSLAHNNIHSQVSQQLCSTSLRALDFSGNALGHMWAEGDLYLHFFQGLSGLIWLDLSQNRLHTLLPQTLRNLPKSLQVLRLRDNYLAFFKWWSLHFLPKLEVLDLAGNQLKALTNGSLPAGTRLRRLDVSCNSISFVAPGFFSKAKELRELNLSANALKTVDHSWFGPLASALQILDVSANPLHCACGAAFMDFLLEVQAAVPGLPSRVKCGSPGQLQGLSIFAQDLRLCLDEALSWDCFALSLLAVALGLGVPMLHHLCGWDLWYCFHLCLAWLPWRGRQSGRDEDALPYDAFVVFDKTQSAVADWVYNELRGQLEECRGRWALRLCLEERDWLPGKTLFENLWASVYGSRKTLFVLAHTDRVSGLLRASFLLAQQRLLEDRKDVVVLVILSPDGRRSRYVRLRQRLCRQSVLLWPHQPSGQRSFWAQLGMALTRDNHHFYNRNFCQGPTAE
Mcl-1 Bim block: inhibitors of Bim-Mcl-1 interaction, human | Bead-based flow cytometry, Bim peptide-Mcl-1 binding | inhibition, % at 10 µM | 0.1% of 190,000 active; in the data active = inhibition above about 40%;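 also: 0% = no compound tracer wells and 100% = peptide blocker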
Mcl1-Bid inh: Mcl-1/Bid interaction inhibition | inhibition, % at 21.7 µM | AID 1021 | TR-FRET Mcl-1/Bid-Dy647 peptide binding, 1536-well | 0.97% of 220,000 active;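 active = compounds that cut the binding signal by more than half at the single screening dose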;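 also: His-tagged Mcl-1 with europium anti-His antibody binding Bid BH3 peptide; 0% = Mcl-1 plus peptide wells and 100% = peptide-only wells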
NOD2 RIPK2 conf: confirmation of human NOD2-RIPK2 interaction inhibitors | shares compounds with NOD2-RIPK2 inh | 70% of 1,200 active | inhibition, % at 4.98 µM | CHO cells, NOD2-RIPK2 BLA complementation, CCF4 FRET;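 active = mean inhibition across replicates above a set limit taken from the earlier primary screen, cut at about 21% in these data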;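 also: 0% = DMSO-only wells and the high end = clavulanate BLA-blocked wells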
BLA counter: NOD2-RIPK2 counterscreen BLA reporter activity | AID 624371 | inhibition, % at 4.98 µM | shares compounds with NOD2-RIPK2 inh | CHO BLA reporter, CCF4 FRET ratio | 57% of 1,200 active;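 active = mean inhibition above the low-control mean inhibition plus three low-control SD, cut at about 11% in these data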;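 also: 0% = DMSO only wells and 100% = clavulanate high control wells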
* hit, by the source's call; · = no result shown.

SMILES | Mcl1-Noxa inh | NOD2-RIPK2 inh | TLR4 MyD88 comp | TLR9-MyD88 inh | Mcl-1 Bim block | Mcl1-Bid inh | NOD2 RIPK2 conf | BLA counter
CC(Sc1ccc(S(=O)(=O)N2CCN(C)CC2)cn1)C(=O)NC1(C#N)CCCCC1 (stereo not drawn) | · | 0.7 | · | -3.5 | · | · | · | ·
CCc1nc2c(OCc3ccc(Cl)cc3)cccn2c1N(C)C(=O)c1ccc2c(c1)OCO2 | · | 10.7 | · | · | · | · | · | ·
CCSc1ccc(-c2cc(NC=O)c3ncc(-c4cccc(C(=O)NCCN(C)C)c4)n3c2)cc1 | · | 23.2* | · | · | · | · | 25.0* | -2.0
N#Cc1ccc(S(=O)(=O)N2CCC(C(=O)Nc3cccc(C(=O)NC4CC4)c3)CC2)cc1 | · | -16.7 | · | 5.1 | · | · | · | ·
O=c1c(O)c(-c2cccs2)oc2ccc(Cl)cc12 | -30.9 | 44.5* | 14.0 | 21.0* | 6.0 | -30.7 | 45.4* | 51.6*
O=C(c1ccc(=O)[nH]c1)N1CCN(S(=O)(=O)c2ccc3ccccc3c2)CC1 | · | -11.7 | · | -2.9 | · | · | · | ·
COc1ccc(CCN2C(=NC(=O)C(C)C)SC3CS(=O)(=O)CC32)cc1OC (stereo not drawn) | 5.6 | -9.3 | · | -11.6 | · | -12.7 | · | ·
COc1ccc(N(Cc2cc3cc(OC)ccc3[nH]c2=O)C(=O)C2CCCO2)cc1 (stereo not drawn) | 10.8 | -11.9 | 12.0 | 2.7 | -1.0 | -11.8 | · | ·
c1ccc(C(=C2CCCO2)c2ccccc2)cc1 | · | 7.1 | · | -8.5 | · | · | · | ·
CCCCCCCC#Cc1ccccc1/C=N/S(=O)c1ccc(C)cc1 (stereo not drawn) | -30.5 | · | 3.0 | · | -5.0 | 17.3 | · | ·
CC(C)(C)NC(=O)C(c1ccc(C#N)cc1)n1c(=O)c(-c2cc3ccccc3[nH]2)nc2ccccc21 (stereo not drawn) | · | 53.7* | · | · | · | · | 51.2* | 69.7*
Cn1nc(C(C)(C)C)cc1C(=O)N1CCCC(c2cc(C(=O)Nc3ccccc3Cl)no2)C1 (stereo not drawn) | · | 7.4 | · | · | · | · | · | ·
O=C(NCc1ccccc1)C(c1cc2ccccc2o1)n1c(=O)c(-c2cc3ccccc3[nH]2)nc2ccccc21 (stereo not drawn) | · | 50.6* | · | · | · | · | 46.3* | 67.3*
COC(=O)c1ccccc1C(=O)c1c(C)cc(C)cc1C | · | 3.2 | · | · | · | · | · | ·
Clc1ccccc1OCCN1CCCCC1 | 15.6 | -2.7 | -1.5 | 6.5 | -3.0 | 20.3 | · | ·
c1ccc2c(c1)N1CCCN=C1N2CCN1CCCCC1 | 23.1 | -8.5 | -0.1 | 3.6 | 1.0 | 2.4 | · | ·
COCCn1cnc2c(c1=O)c1nc3ccccc3nc1n2/N=C/c1ccco1 | -15.2 | -1.0 | · | 5.1 | · | -17.6 | · | ·
CCOC(=O)c1c(CN2CCNCC2)nc2ccc(Cl)cc2c1-c1ccccc1 | · | 20.9* | · | -7.1 | · | · | 19.2 | -2.8
CCN(CC)c1ccc(NC(=O)CN2CCN(CC(=O)Nc3ccccc3OC)CC2)cc1 | · | -0.5 | · | -10.0 | · | · | · | ·
CCCCn1c(NCc2ccncc2)nc2ccccc21 | 28.2 | -3.8 | 1.3 | 6.2 | 0.0 | -19.5 | · | ·
CC(=O)Oc1cccc(/C=c2\sc3nc(-c4ccco4)nn3c2=O)c1 | 28.8 | 2.7 | -6.1 | -7.5 | -4.0 | -30.1 | · | ·
O=[N+]([O-])c1c(NCCCO)cc(Sc2nc3ccccc3s2)c2nonc12 | 50.2 | 91.9* | 12.3 | 40.0* | 5.0 | -39.0 | 81.8* | 29.3*
S=c1[nH]nc(-c2cc3c(s2)-c2ccccc2CC3)o1 | 26.0 | 30.4* | 15.7 | 11.7 | 0.0 | 11.0 | 25.4* | 38.5*
CCC(=O)NC1=C(NC(C)c2ccccc2)C(=O)c2ccccc2C1=O (stereo not drawn) | 24.3 | -7.1 | 2.5 | -2.5 | 0.0 | 4.8 | · | ·
Cn1cnc(S(=O)(=O)N2CCCCC2c2cc(C(=O)Nc3ccc(F)c(Cl)c3)no2)c1 (stereo not drawn) | · | -20.2 | · | · | · | · | · | ·
SMILES | Mcl1-Noxa inh | NOD2-RIPK2 inh | TLR4 MyD88 comp | TLR9-MyD88 inh | Mcl-1 Bim block | Mcl1-Bid inh | NOD2 RIPK2 conf | BLA counter
COc1cccc(N2CCN(S(=O)(=O)c3c(C)[nH]c(C)c3C(=O)N3CCCC3)CC2)c1 | · | 22.6* | · | -5.0 | · | · | 1.4 | -2.5
Cc1ccc(C(=O)c2c(C)oc3c2C(=O)C(=O)c2ccccc2-3)cc1 | -14.5 | 24.0* | -16.0 | 13.3 | 0.0 | -23.6 | 24.4* | 3.2
C=C(C)C(=O)Nc1cccc(C2=NOC3(C2)C[C@@H](C(N)=O)N(C(=O)/C=C/CC)C3)c1 (stereo partly drawn) | 2.5 | 3.5 | · | -3.3 | · | -154.6 | · | ·
N#CC1=C(N)Oc2cc(N)ccc2C1c1ccccc1Cl (stereo not drawn) | · | 27.6* | · | -4.0 | · | · | -1.6 | -1.0
CCOC(=O)/C=c1/s/c(=C/c2ccc3cc(OC)ccc3c2)c(=O)n1CC(=O)NCc1ccc2c(c1)OCO2 | · | 25.0* | · | -4.2 | · | · | 44.1* | 53.1*
COc1ccc(NC(=O)C(c2ccc(C#N)cc2)n2c(=O)c(-c3cc4ccccc4[nH]3)nc3ccccc32)cc1 (stereo not drawn) | · | 56.5* | · | · | · | · | 54.5* | 72.0*
Nc1ccc2cc3[nH]c4cc(N)ccc4c3nc2c1 | · | 39.3* | · | 10.7 | · | · | 73.1* | 66.2*
CCOC(=O)N1CCC(N2Cc3cccc(C(=O)NCc4ccc(OC)cc4)c3C2=O)CC1 | 23.9 | · | -6.4 | · | 3.0 | -13.0 | · | ·
Cc1ccnc(Nc2nc(-c3ccccc3)cs2)c1 | · | -6.7 | · | 2.5 | · | · | · | ·
CN(C)c1ccc(/C=C/c2cccc[n+]2[O-])cc1 | 3.0 | 26.4* | · | · | · | -40.2 | -24.3 | 8.1
O=[N+]([O-])c1ccc(N/N=C/c2ccccc2O)cc1 | · | 26.8* | · | 7.6 | · | · | 37.7* | 34.7*
CC(C)N1CCC(=O)NC1=O | · | -29.4 | · | 7.2 | · | · | · | ·
C=CCc1c(C)nc(SCC(N)=O)[nH]c1=O | 27.1 | 9.2 | -13.0 | -8.2 | 0.0 | 9.9 | · | ·
CCOC(=O)C1CCN(S(=O)(=O)c2ccc3c4c(cccc24)C(=O)N3CC)CC1 | · | 23.6* | · | -1.1 | · | · | 24.0* | 23.6*
Cc1cc2[nH]c3c4ccccc4nc(C)c3c2cc1C | · | 21.4* | · | -1.4 | · | · | 26.1* | -6.6
Cc1ccc(C2CC(c3ccccc3)=NN2C(=S)Nc2ccccc2)o1 (stereo not drawn) | -7.2 | 48.3* | 8.2 | 1.1 | -1.0 | -53.9 | 1.7 | -3.7
Cc1cc(C)c(NN=c2c(=O)c3ccccc3c2=O)c(C)c1 | 7.7 | -7.0 | -8.6 | 16.3 | -2.0 | 6.3 | · | ·
CCOC(=O)N1CCN(C(=O)c2cn(CC)c3cc(N4CCN(C)CC4)c(F)cc3c2=O)CC1 | 17.6 | · | 3.4 | · | -2.0 | 23.5 | · | ·
OCCCC1CCCN(Cc2cn[nH]c2-c2ccc(F)cc2F)C1 (stereo not drawn) | 17.2 | 22.4* | -12.0 | -0.9 | -3.0 | -21.5 | 2.3 | -4.0
CSCC[C@@H](CO)NC(=O)[C@H]1O[C@@H](n2ccc(N)nc2=O)[C@H](O)[C@@H]1O | · | 28.6* | · | · | · | · | -6.2 | -0.2
CCCOc1ccc(NC(=O)C2CC(=O)N/C(=N/N=C(\C)CCc3ccc4c(c3)OCO4)S2)cc1 (stereo not drawn) | 2.6 | -5.1 | -7.7 | 9.1 | -5.0 | -48.6 | · | ·
Cc1cc2nc(-c3nnnn3Cc3ccccc3)c(=O)[nH]c2cc1C | · | 23.3* | · | · | · | · | 12.6 | 14.7*
CC(OC(=O)c1ccc(S(C)(=O)=O)c([N+](=O)[O-])c1)C(=O)NC1C2CC3CC(C2)CC1C3 (stereo not drawn) | · | 25.0* | · | · | · | · | 65.1* | 7.5
CCCOc1ccc(NC(=O)C2CC(=O)N/C(=N/N=C(C)/C=C/c3ccc(N(C)C)cc3)S2)cc1 (stereo not drawn) | -9.7 | 22.2* | 12.8 | 9.7 | 1.0 | -48.3 | 18.7 | 25.6*

Assay outcomes: PubChem, several laboratories
